# According to the supplement of paper PMC8728848:
# This is one part of a sample in which the strongest signals are shown more often than they occur.
# B1: FimA-N2 (Actinomyces oris) (protein)
# chain: MHHHHHHSSGVDLGTENLYFQSNAWIYDVNVYPKNEAIDVDKTIQAQKLNGYGVGSLIKFPVESTAPTLDAKSFYKYFQLKDTLDERLSEVTATDVSLEGTPLQPTDYKVETKQQTVTVTFTAEGLKKIKAAPGKKVSAVFQGKVTKAGNGAITNRAQVISDTLYAEQPPTPETPPTDPENPPTSDEVISRWGDLSIKKVDTHQQGQTKA
# Tests used:
# Test in all cases: glycan array binding signal (z-score within array); higher = stronger binding
# Conditions in all cases: glycan notation: IUPAC condensed, linker removed
# Gal3S(b1-4)GlcNAc = biological target: Gal3S(b1-4)GlcNAc
# In short: (§1)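 Columns mapping to the same glycan were averaged after glycan names were converted to IUPAC-condensed notation. The data come from 3228 arrays in the Consortium for Functional Glycomics database, limited to those with an available protein sequence. Binding is reported as a within-array Z-score averaged across arrays of one protein sequence and across linkers.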
# [1] = biological target: Gal3S(b1-4)[Fuc(a1-3)]Glc6S
# In short: as §1
# Gal4S(b1-4)GlcNAc = biological target: Gal4S(b1-4)GlcNAc
# In short: as §1
# Gal6S(b1-4)Glc6S = biological target: Gal6S(b1-4)Glc6S
# In short: as §1
# GalNAc(b1-3)Gal = biological target: GalNAc(b1-3)Gal
# In short: as §1
# [2] = biological target: GalNAc(b1-3)Gal(a1-4)Gal(b1-4)GlcNAc(b1-3)Gal(b1-4)Glc
# In short: as §1
# GalNAc3S(b1-4)GlcNAc3S = biological target: GalNAc3S(b1-4)GlcNAc3S
# In short: as §1
# GalNAc4S6S(b1-4)GlcNAc = biological target: GalNAc4S6S(b1-4)GlcNAc
# In short: as §1
# Glc(a1-6)Glc(a1-6)Glc = biological target: Glc(a1-6)Glc(a1-6)Glc
# In short: as §1
# GlcA(b1-3)GlcNAc = biological target: GlcA(b1-3)GlcNAc
# In short: as §1
# [3] = biological target: GlcNAc(b1-2)[GlcNAc(b1-4)]Man(a1-3)[GlcNAc(b1-4)][GlcNAc(b1-2)[GlcNAc(b1-6)]Man(a1-6)]Man(b1-4)GlcNAc(b1-4)[Fuc(a1-6)]GlcNAc
# In short: as §1
# [4] = biological target: GlcNAc(b1-3)Gal(b1-4)GlcNAc
# In short: as §1
# [5] = biological target: GlcNAc(b1-3)Gal(b1-4)GlcNAc(b1-3)Gal(b1-4)GlcNAc(b1-2)Man(a1-3)[GlcNAc(b1-3)Gal(b1-4)GlcNAc(b1-3)Gal(b1-4)GlcNAc(b1-2)Man(a1-6)]Man(b1-4)GlcNAc(b1-4)[Fuc(a1-6)]GlcNAc
# In short: as §1
# Man(a1-2)Man(a1-3)Man = biological target: Man(a1-2)Man(a1-3)Man
# In short: as §1
# [6] = biological target: Neu5Ac(a2-3)Gal(b1-4)GlcNAc
# In short: as §1
# [7] = biological target: Neu5Ac(a2-3)Gal(b1-4)GlcNAc(b1-2)[Neu5Ac(a2-3)Gal(b1-4)GlcNAc(b1-6)]Man(a1-6)[Neu5Ac(a2-3)Gal(b1-4)GlcNAc(b1-2)Man(a1-3)]Man(b1-4)GlcNAc(b1-4)GlcNAc
# In short: as §1
# [8] = biological target: Neu5Ac(a2-3)Gal(b1-4)GlcNAc(b1-2)[Neu5Ac(a2-3)Gal(b1-4)GlcNAc(b1-6)]Man(a1-6)[Neu5Ac(a2-3)Gal(b1-4)GlcNAc(b1-2)Man(a1-3)][GlcNAc(b1-4)]Man(b1-4)GlcNAc(b1-4)GlcNAc
# In short: as §1
# [9] = biological target: Neu5Ac(a2-3)Gal(b1-4)GlcNAc(b1-3)Gal(b1-4)GlcNAc(b1-2)Man(a1-3)[Neu5Ac(a2-3)Gal(b1-4)GlcNAc(b1-3)Gal(b1-4)GlcNAc(b1-2)Man(a1-6)]Man(b1-4)GlcNAc(b1-4)GlcNAc
# In short: as §1
# [10] = biological target: Neu5Ac(a2-3)Gal(b1-4)GlcNAc(b1-6)GalNAc
# In short: as §1
# [11] = biological target: Neu5Ac(a2-3)Gal(b1-4)[Fuc(a1-3)]GlcNAc(b1-6)[Gal(b1-3)]GalNAc
# In short: as §1
# [12] = biological target: Neu5Ac(a2-3)[Neu5Ac(a2-6)]GalNAc
# In short: as §1
# Neu5Ac(a2-6)Gal(b1-4)Glc = biological target: Neu5Ac(a2-6)Gal(b1-4)Glc
# In short: as §1
# [13] = biological target: Neu5Ac(a2-6)Gal(b1-4)GlcNAc(b1-2)Man(a1-3)[GlcNAc(b1-4)][Neu5Ac(a2-6)Gal(b1-4)GlcNAc(b1-2)Man(a1-6)]Man(b1-4)GlcNAc(b1-4)GlcNAc
# In short: as §1
# [14] = biological target: Neu5Ac(a2-6)Gal(b1-4)GlcNAc(b1-2)Man(a1-3)[Neu5Ac(a2-6)Gal(b1-4)GlcNAc(b1-2)Man(a1-6)]Man(b1-4)GlcNAc(b1-4)GlcNAc
# In short: as §1
# [15] = biological target: Neu5Ac(a2-6)Gal(b1-4)GlcNAc(b1-2)Man(a1-6)Man(b1-4)GlcNAc(b1-4)GlcNAc
# In short: as §1
# [16] = biological target: Neu5Ac(a2-6)Gal(b1-4)GlcNAc(b1-2)Man(a1-6)[Gal(b1-4)GlcNAc(b1-2)Man(a1-3)]Man(b1-4)GlcNAc(b1-4)GlcNAc
# In short: as §1
# [17] = biological target: Neu5Ac(a2-6)Gal(b1-4)GlcNAc(b1-2)Man(a1-6)[GlcNAc(b1-2)Man(a1-3)]Man(b1-4)GlcNAc(b1-4)GlcNAc
# In short: as §1
# [18] = biological target: Neu5Ac(a2-6)Gal(b1-4)GlcNAc(b1-3)Gal(b1-4)GlcNAc(b1-6)[Gal(b1-3)]GalNAc
# In short: as §1
# [19] = biological target: Neu5Ac(a2-6)GlcNAc(b1-4)GlcNAc(b1-4)GlcNAc
# In short: as §1
# [20] = biological target: Neu5Ac(a2-8)Neu5Ac(a2-3)Gal(b1-4)GlcNAc
# In short: as §1
# [21] = biological target: Neu5Ac(a2-8)Neu5Ac(a2-3)[GalNAc(b1-4)]Gal(b1-4)Glc
# In short: as §1
# [22] = biological target: Neu5Gc(a2-3)Gal(b1-4)GlcNAc(b1-3)Gal(b1-4)GlcNAc(b1-2)Man(a1-3)[Neu5Gc(a2-3)Gal(b1-4)GlcNAc(b1-3)Gal(b1-4)GlcNAc(b1-2)Man(a1-6)]Man(b1-4)GlcNAc(b1-4)GlcNAc
# In short: as §1
binder,measurement,setting,value
B1,glycan array binding signal (z-score),Gal3S(b1-4)GlcNAc,2.69
same,glycan array binding signal (z-score),[1],3.08
same,glycan array binding signal (z-score),Gal4S(b1-4)GlcNAc,3.9
same,glycan array binding signal (z-score),Gal6S(b1-4)Glc6S,-0.257
same,glycan array binding signal (z-score),GalNAc(b1-3)Gal,2.41
same,glycan array binding signal (z-score),[2],1.53
same,glycan array binding signal (z-score),GalNAc3S(b1-4)GlcNAc3S,0.248
same,glycan array binding signal (z-score),GalNAc4S6S(b1-4)GlcNAc,-0.331
same,glycan array binding signal (z-score),Glc(a1-6)Glc(a1-6)Glc,-0.88
same,glycan array binding signal (z-score),GlcA(b1-3)GlcNAc,0.654
same,glycan array binding signal (z-score),[3],-0.355
same,glycan array binding signal (z-score),[4],0.299
same,glycan array binding signal (z-score),[5],-0.07
same,glycan array binding signal (z-score),Man(a1-2)Man(a1-3)Man,0.075
same,glycan array binding signal (z-score),[6],-0.301
same,glycan array binding signal (z-score),[7],-0.853
same,glycan array binding signal (z-score),[8],-0.874
same,glycan array binding signal (z-score),[9],-0.355
same,glycan array binding signal (z-score),[10],1.38
same,glycan array binding signal (z-score),[11],1.73
same,glycan array binding signal (z-score),[12],-1.07
same,glycan array binding signal (z-score),Neu5Ac(a2-6)Gal(b1-4)Glc,0.148
same,glycan array binding signal (z-score),[13],-1.7
same,glycan array binding signal (z-score),[14],0.297
same,glycan array binding signal (z-score),[15],-0.759
same,glycan array binding signal (z-score),[16],-1.01
same,glycan array binding signal (z-score),[17],0.589
same,glycan array binding signal (z-score),[18],-0.597
same,glycan array binding signal (z-score),[19],0.675
same,glycan array binding signal (z-score),[20],-0.815
same,glycan array binding signal (z-score),[21],-1.37
same,glycan array binding signal (z-score),[22],-0.144
